# Shiga inhibitor – inhibitors of Shiga toxin in Vero cells. 290,000 compounds, 9.2% hits. inhibition, % at 38.7 µM. Vero cells, Shiga toxin protein synthesis inhibition reporter; in the data active = inhibition mostly above about 28%, no sharp cut-off; inactive = mostly below about 43%; also: 0% is about no effect
# Pf growth 96h – inhibits malaria parasite growth, 96 h; P. falciparum luciferase reporter growth, 96 h; Potency, µM (top dose mostly 28.7 µM), inactives show top-dose activity change, negative = inhibition, most hits filed as inhibitors; 320,000 compounds, 6.9% hits; AID 504834; also: potency is read from the fitted curve at half-maximal effect; % is scaled to controls: 0 for no effect and ±100 for the full control effect
#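 Compounds incubated with erythrocytes infected by luciferase-expressing P. falciparum (2% hematocrit, 0.05% parasitemia final) for 96 hours, 37 C in 5% CO2. Growth inhibition scored as decreased luciferase luminescence.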
# CHX counter – counter-screen for Shiga toxin inhibitors: cycloheximide protein synthesis inhibition | cell reporter, cycloheximide protein synthesis inhibition counterscreen | max response, % | 300,000 compounds, 12% hits; in the data active = max response mostly above about 13%, no sharp cut-off; inactive = mostly below about 14%; also: read at 38.3 µM for the half of the compounds with a filed dose; 0% is about no effect
# Pf growth 48h – inhibits P. falciparum growth in the first generation, 48 h; 310,000 compounds, 5.9% hits; P. falciparum luciferase growth in erythrocytes, 48 h; Potency, µM (series often up to 28.7 µM), inactives show at the top dose activity change, negative = inhibition, actives largely listed as inhibitors; AID 504832; also: potency is read from the fitted curve at half-maximal effect; % is scaled to controls: 0 for no effect and ±100 for the full control effect
#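 Compounds are pin-transferred into medium, infected erythrocytes (2% hematocrit, 0.1% parasitemia final) are added, and plates sit one parasite generation at 37 C in 5% CO2. Detection reagent is then added and luminescence measured.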
# SARS PLP yeast – inhibitors of SARS-CoV papain-like protease in yeast. S. cerevisiae expressing SARS-CoV PLpro, growth rescue. Potency, µM (top dose mostly 32.9 µM), inactives show at the top dose activity, positive = growth rescue, actives largely listed as activators. 330,000 compounds, 0.19% hits. AID 485353; calls by dose curve; also: potency is read from the fitted curve at half-maximal effect; 0% is about no effect; nearly all actives have a fitted effect of over 55% in size
# AMA1 RON2 block – AMA1-RON2 (P. falciparum) interaction inhibition; AlphaScreen AMA1-biotinylated RON2 peptide binding; Potency, µM (doses to about 58.2 µM), without a hit: at the top dose activity change, negative = inhibition, usual class: inhibitors; 360,000 compounds, 0.2% hits;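 also: potency is read from the fitted curve at half-maximal effect; 0% = vehicle wells and -100% = peptide control; nearly all actives have a fitted effect of over 45% in size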
#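 AMA1 (3D7) with his tag at 25 nM final met compounds first, then biotinylated RON2 peptide at 25 nM; detection used donor plus acceptor beads, 10 µg/mL apiece, read by AlphaScreen after 30 min at room temperature.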
# Starred values were filed as active, the others as inactive; ? = inconclusive; . = not tested or not shown; [ ] = dose if it differs, or a comment. A selection: hits, their analogues and other compounds. The true share with any hit is near 19%. Unless noted, calls follow the shape of the dose curve; as a rule, active = well fitted curve in the direction sought with a large enough effect; inconclusive = small, poorly fitted or top-dose-only effect, or another doubt; inactive = no such curve, though single readings can be large; an effect the other way counts as inactive or inconclusive.
SMILES,Shiga inhibitor,Pf growth 96h,CHX counter,Pf growth 48h,SARS PLP yeast,AMA1 RON2 block
C(=N\Nc1nc(Nc2ccccc2)nc(Nc2ccccc2)n1)/c1ccncc1,-9.2,-26.8%,-1.6,-0.5%,-0.3%,-21.4%
C(=N/Nc1nc(-c2ccccc2)cc(-c2ccccc2)n1)/c1cccnc1,68.8*,-15.3%,61.4*,?,-79.0%,-1.0%
CCC(=O)c1ccc(OCc2ccc(C(=O)OC)cc2)c(OC)c1,21.2,109.4%,5.1,60.6%,2.6%,-4.2%
CC1=C(C(=O)OCCOC(C)C)C(c2cccnc2)C2=C(CCCC2=O)N1 (stereo not drawn),-18.3,.,-2.0,37.1%,0.4%,4.8%
CCOc1c(Cl)cc(CNCC(C)C)cc1OC,3.0,16.3%,-2.7,.,3.1%,-4.6%
CCCCc1nnc(NC(=O)COC)s1,27.8,19.6%,-0.9,4.4%,-1.1%,4.6%
CCOC(=O)C1C(=O)CC(C)(O)C(C(=O)OCC)C1c1cccc(OC(F)(F)C(F)F)c1 (stereo not drawn),13.4,?,-1.8,10.4µM*,0.0%,-1.2%
CCc1ccc(S(=O)(=O)NCC2(N3CCOCC3)CCCCC2)cc1,.,?,.,?,6.0%,-3.5%
O=C(C(=O)N1CCN(c2ccc(F)cc2)CC1)c1cn(CC(=O)N2CCOCC2)c2ccccc12,-7.3,13.1µM*,-10.7,-6.1%,4.0%,-4.8%
Cc1nc(CS(=O)(=O)c2ccc(Cl)cc2)cc(Sc2ccc(Cl)cc2)n1,-0.1,2.33µM*,3.3,3.29µM*,-9.8%,-1.1%
CCc1nc(SCc2ccc(C(=O)OC)o2)n[nH]1,8.0,10.2%,6.5,11.4%,0.1%,-10.1%
O=C(OC(C(=O)NCc1ccco1)c1ccc(Cl)cc1)c1cccs1 (stereo not drawn),-0.4,86.5%,-1.8,8.8%,4.0%,-6.2%
CC1CC(C)(C)NC(=S)O1 (stereo not drawn),3.1,8.6%,-5.6,-5.2%,-1.6%,0.0%
CCCCCCCCCCOC(=O)CCN1CC1,.,.,.,.,.,40.2%
CCSc1sccc1C1C(C#N)=C(N)N(c2cccnc2)C2=C1C(=O)CCC2 (stereo not drawn),1.2,239.1%,-2.8,11.7µM*,5.6%,46.9%
CO/N=C1\CN(c2nc3c(cc2F)c(=O)c(C(=O)O)cn3C2CC2)CC1CN (stereo not drawn),.,1.69µM*,.,1.9µM*,.,.
O=[N+]([O-])c1ccc(O)c(C=NN2CCCCC2)c1,.,.,.,.,.,23.1%
O=C1CCCC(=O)N1CCCCCCN1C(=O)CCCC1=O,.,.,.,.,.,13.8%
C(=N\Nc1nc(Nc2ccccc2)nc(Nc2ccccc2)n1)/c1cccnc1,36.3,-2.3%,4.9,3.29µM*,-0.9%,31.1%
Cc1ccccc1NC(=O)CSc1nn2c(=O)c(C)nnc2s1,1.2,?,-3.9,?,-1.0%,91.6%
CC(C)C[C@@H](CN(C)N=O)N(C[C@H](Cc1ccccc1)N(CCc1ccccc1)N=O)N=O,-12.0,?,1.9,?,-0.5%,-16.0%
NS(=O)(=O)c1ccc(NC(=S)NC(=O)c2ccc(Br)o2)cc1,17.4,35.3%,7.3,22.6%,0.7%,58.7%
Oc1ccc(N=Nc2ccc3c(c2)OCO3)c2ccccc12,77.9*,?,58.0*,?,-0.4%,.
C=CCN1C(=O)C(CC(=O)Nc2ccc(OCCC)cc2)N(CCCN2CCN(Cc3ccccc3)CC2)C1=S (stereo not drawn),-15.5,?,-5.2,?,-4.2%,?
Cc1ccc(C)c(N2CCN(C(=S)Nc3ccc4nc(N5CCN(C)CC5)cc(C)c4c3)CC2)c1,1.3,27.1%,-1.6,10.4µM*,-3.6%,-5.5%
SMILES,Shiga inhibitor,Pf growth 96h,CHX counter,Pf growth 48h,SARS PLP yeast,AMA1 RON2 block
Cc1cc(C)c(S(=O)(=O)N2CCOC2CNC(=O)C(=O)NCc2cccnc2)c(C)c1 (stereo not drawn),-16.1,?,-3.0,-2.7%,-10.5%,0.0%
O=[N+]([O-])c1cc(/C=N/N2CCN(c3ccccc3)CC2)ccc1Cl,32.6,?,4.5,46.2%,7.2%,-3.7%
CCCC1SCC(C)(C)NC1=O (stereo not drawn),.,.,.,.,.,-0.5%
FC(F)Oc1ccc(C2N=C(c3ccccc3)NO2)cc1 (stereo not drawn),78.6*,191.3%,45.4*,122.9%,1.9%,20.7%
Cc1oc(CN2CCOCC2)cc1C(=O)O,13.0,17.0%,-3.3,-0.3%,-0.6%,2.3%
CC(=O)Nc1ccc(NC(=O)C(C)OC(=O)c2cccc(S(=O)(=O)N3CCCCCC3)c2)cc1 (stereo not drawn),.,-1.3%,.,24.2%,-1.0%,3.9%
COc1ccc(NC(=O)CC23CC4CC(C2)CC(n2nnc(C)n2)(C4)C3)cc1,-9.6,18.4%,-2.9,-9.2%,-4.6%,-17.9%
Cc1nnc(SCC(=O)N(Cc2ccccc2)C(C)C)n1-c1ccccc1,-8.8,?,-2.4,.,7.6%,1.9%
CCc1nc(SCc2ccc(Br)cc2)n[nH]1,115.7*,-7.1%,25.9*,76.7%,-5.0%,26.6%
O=c1ccc(-c2nc3cc(Cl)ccc3n2Cc2ccccc2)c[nH]1,1.4,9.28µM*,-3.9,?,-1.4%,-7.0%
O=C(Nc1ccc2ccccc2c1)c1ccc(Br)o1,86.5*,-28.9%,43.1*,110.6%,-10.5%,-3.1%
Fc1ccc2nc(Nc3nc4c(F)cccc4s3)sc2c1,42.0*,?,45.5*,-17.9%,.,60.5%
Cc1nn(C)c(C)c1CN(C)C(=O)c1nn2c(c1Br)NC(c1cccs1)CC2C(F)(F)F (stereo not drawn),-7.2,9.28µM*,-2.9,?,11.5%,8.9%
Cc1nnc(SCC(=O)N2CCCCC2)s1,33.8*,.,17.6*,27.0%,3.6%,7.2%
COCCNCc1ccccc1[N+](=O)[O-],.,52.8%,.,7.5%,-9.2%,5.2%
COC(=O)c1ccc(-n2c(C)ccc2-c2ccccc2)cc1,2.2,?,13.7*,?,-44.3%,-17.4%
COc1cccc(Nc2nc(N)c([N+](=O)[O-])c(NCc3ccccc3)n2)c1,35.7,11.7µM*,0.1,4.65µM*,-0.8%,-13.1%
CC(C)(C)C1CCC(=NNC(=O)c2ccco2)CC1 (stereo not drawn),174.7*,?,70.5*,37.3%,-2.4%,80.3%
COc1ccc(-c2nc3ccccc3n2Cc2ccccc2)cc1,14.0,?,25.2*,.,-21.2%,-3.2%
CS(=O)(=O)c1ccc(Cl)c(NC(=O)COC(=O)CNC(=O)c2cccs2)c1,.,35.8%,.,11.9%,-0.9%,-5.7%
CC(C)CCN(C(=O)c1csnn1)C(C(=O)NC1CCCCC1)c1ccc(F)cc1 (stereo not drawn),2.3,3.4%,-1.4,?,-4.8%,-9.2%
Cn1nnnc1SCc1nc2ccccc2[nH]1,62.3,128.1%,33.7*,29.3%,1.9%,-2.6%

# Screening data from PubChem.
